Activity calls are given as the source filed them.
Tests used:
[1] = binders of probe aFSTL3 on microarray, primary screen, stem cell growth factor project, biochemical, small-molecule microarray, fluorescence 635/667 (AID 1064); settings: higher = more signal;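 note: measures binding of the biotinylated anti-FSTL3 antibody to printed compounds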
[2] = binders from COS7 lysate, DM2A8 probe, primary screen, torsin A project, cell lysate, small-molecule microarray, fluorescence 635/667 (AID 1065); settings: higher = more signal, COS7 lysate expressing mutant human TOR1A
[3] = binders of probe aFGF2 on microarray, primary screen, stem cell growth factor project, biochemical, small-molecule microarray, fluorescence 635/667 (AID 1067); settings: higher = more signal;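 note: measures binding of biotinylated aFGF2 protein to printed compounds on slides; z-score merges feature fluorescence and signal-to-noise across triplicate slides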
[4] = binders of probe aFGF10 on microarray, primary screen, stem cell growth factor project, biochemical, small-molecule microarray, fluorescence 635/667 (AID 1071); settings: higher = more signal;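 note: score merges 667 nm spot intensity and signal to noise from triplicate slides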
[5] = target: Neurogenic locus notch homolog protein 2 (Homo sapiens) (UniProt Q04721); assay: Notch2 binders on small-molecule microarrays, primary screen, biochemical, small-molecule microarray, 635 nm fluorescence, stem cell growth factors (AID 1073); settings: Notch2 binding, higher = more signal
[6] = target: Pro-neuregulin-1, membrane-bound isoform (Homo sapiens) (UniProt Q02297); assay: NRG1 binders on small-molecule microarrays, primary screen, psychiatric disease protein project, biochemical, small-molecule microarray, fluorescence 635/667 (AID 1075); settings: NRG1 binding, 635 nm fluorescence, higher = more signal;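 note: score combines 667 nm spot fluorescence with signal to noise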
[7] = test system: Neuregulin-1 EGF-like domain; assay: binders of neuregulin-1 EGF-like domain, primary screen, biochemical, small-molecule microarray, 635 nm fluorescence (AID 1081); settings: small-molecule microarray binding, higher = more signal;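 note: binding of the protein to compounds printed on small-molecule microarray slides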
[8] = FRG1 promoter luciferase signal modulators, primary screen, FRG1 inhibition for FSHD, cell-based, C2C12 myotubes, firefly/Renilla luciferase, luminescence (AID 1084); settings: higher = more signal, called active from +8 up or from −8 down
[9] = binders of probe aFST on microarray, primary screen, stem cell growth factor project, biochemical, small-molecule microarray, fluorescence 635/667 (AID 1086); settings: higher = more signal;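 note: score merges 667 nm fluorescence with signal-to-noise of each printed compound spot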
[10] = binders of probe aHhip on microarray, primary screen, stem cell growth factor project, biochemical, small-molecule microarray, fluorescence 635/667 (AID 1087); settings: higher = more signal;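 note: score merges spot fluorescence at 667nm with spot signal to noise ratio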
[11] = test system: PRMT1 (protein arginine N-methyltransferase 1); assay: PRMT1 binders on small-molecule microarrays, primary screen, biochemical, small-molecule microarray, 635 nm fluorescence (AID 1088); settings: small-molecule microarray binding, higher = more signal;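 note: binding of Prmt1 protein to compounds spotted on small-molecule microarray slides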
[12] = yeast growth modulation, basal conditions, primary screen, YJM789 clinical isolate, OD600, 24 h (AID 1089);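 note: growth of clinical yeast isolate S. cerevisiae YJM 789 seeded 1000 cells per well; test concentration not given here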; settings: S. cerevisiae YJM789 growth, higher = more signal, called active from +8 up or from −8 down
[13] = fission yeast growth modulation, primary screen, strain 972, OD600, 24 h, no modulator (AID 1090);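 note: basal condition with compound alone and no growth modifier present; test concentration not given here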; settings: S. pombe 972 growth, higher = more signal, called active from +8 up or from −8 down
[14] = S. cerevisiae growth modulation with rapamycin, primary screen, strain BY4716, OD600, 96 h (AID 1091); settings: higher = more signal, called active from +8 up or from −8 down; note: test concentration not given here
[15] = target: Torsin-1A-interacting protein 2 (Homo sapiens) (UniProt Q8NFQ8); assay: LULL1 binders on small-molecule microarray, primary screen, cell lysate, human LULL1 lysate, 635/667 nm fluorescence (AID 1092); settings: hLULL1 lysate binding, 635 nm fluorescence, higher = more signal;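 note: probe is lysate of COS7 cells overexpressing human LULL1; score merges per-feature 667 nm fluorescence with signal-to-noise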
[16] = E. coli growth modulation, two-sided OD650, primary screen, E. coli filamentation project, strain DRC41, 24 h (AID 1093); settings: OD650, 24 h, higher = more signal, called active from +8 up or from −8 down;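 note: MC1000 strain lacking acrAB efflux and sulA so SOS filamentation is blocked; test concentration not given here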
[17] = small-molecule microarray binders of probe aLefty2, primary screen, biochemical, biotinylated probe, 635/667 nm fluorescence (AID 1094); settings: higher = more signal;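 note: score merges spot fluorescence near 667 nm with spot signal-to-noise ratio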
[18] = test system: Noggin (protein binding on small-molecule microarray); assay: Noggin binders on small-molecule microarray, primary screen, biochemical, 635/667 nm fluorescence (AID 1095); settings: 635 nm fluorescence, higher = more signal;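 note: score merges 667 nm feature fluorescence with signal to noise over triplicate slides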
[19] = target: Neurogenic locus notch homolog protein 3 (Homo sapiens) (UniProt Q9UM47); assay: NOTCH3 binders on small-molecule microarray, primary screen, biochemical, 635/667 nm fluorescence (AID 1096); settings: NOTCH3 binding, 635 nm fluorescence, higher = more signal
[20] = small-molecule microarray binders of probe aEGFR, primary screen, biochemical, biotinylated probe, 635/667 nm fluorescence (AID 1097); settings: higher = more signal;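 note: probe is a biotinylated anti-EGFR antibody binding compounds printed on slides; score combines fluorescence near 667 nm and signal to noise of each spot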

Torsin-1A-interacting protein 2 (Homo sapiens), sequence (Q8NFQ8 whole entry, looked up): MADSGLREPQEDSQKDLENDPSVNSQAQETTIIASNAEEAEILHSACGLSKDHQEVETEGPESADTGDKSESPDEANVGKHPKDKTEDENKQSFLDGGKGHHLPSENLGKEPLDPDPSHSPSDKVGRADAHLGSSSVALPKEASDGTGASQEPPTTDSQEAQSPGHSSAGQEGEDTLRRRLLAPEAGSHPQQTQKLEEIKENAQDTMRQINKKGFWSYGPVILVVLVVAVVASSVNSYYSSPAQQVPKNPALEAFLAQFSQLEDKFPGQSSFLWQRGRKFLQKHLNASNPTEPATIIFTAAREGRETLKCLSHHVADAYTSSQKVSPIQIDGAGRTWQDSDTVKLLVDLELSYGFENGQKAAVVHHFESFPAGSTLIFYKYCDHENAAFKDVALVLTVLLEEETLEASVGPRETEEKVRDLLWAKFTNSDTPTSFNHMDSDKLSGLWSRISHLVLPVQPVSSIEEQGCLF
Pro-neuregulin-1, membrane-bound isoform (Homo sapiens), sequence (Q02297 whole entry, looked up, the tested form may be a part, canonical isoform): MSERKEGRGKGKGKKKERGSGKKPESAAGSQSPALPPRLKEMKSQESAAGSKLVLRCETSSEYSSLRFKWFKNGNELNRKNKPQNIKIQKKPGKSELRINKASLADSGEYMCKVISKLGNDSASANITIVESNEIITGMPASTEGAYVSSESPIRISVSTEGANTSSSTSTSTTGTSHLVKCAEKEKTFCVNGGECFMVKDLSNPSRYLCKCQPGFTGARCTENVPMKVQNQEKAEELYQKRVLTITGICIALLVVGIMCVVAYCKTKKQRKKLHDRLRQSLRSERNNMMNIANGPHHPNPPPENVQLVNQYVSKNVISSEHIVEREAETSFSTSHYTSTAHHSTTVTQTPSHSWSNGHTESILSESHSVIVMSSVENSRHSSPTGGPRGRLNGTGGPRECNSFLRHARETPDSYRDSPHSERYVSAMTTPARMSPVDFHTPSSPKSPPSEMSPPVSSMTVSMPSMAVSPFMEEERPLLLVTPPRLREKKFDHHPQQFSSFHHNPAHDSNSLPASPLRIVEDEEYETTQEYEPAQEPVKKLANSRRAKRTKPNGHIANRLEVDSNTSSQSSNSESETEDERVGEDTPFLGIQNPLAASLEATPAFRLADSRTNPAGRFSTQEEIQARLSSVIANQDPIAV
Neurogenic locus notch homolog protein 3 (Homo sapiens), sequence (Q9UM47 whole entry, looked up): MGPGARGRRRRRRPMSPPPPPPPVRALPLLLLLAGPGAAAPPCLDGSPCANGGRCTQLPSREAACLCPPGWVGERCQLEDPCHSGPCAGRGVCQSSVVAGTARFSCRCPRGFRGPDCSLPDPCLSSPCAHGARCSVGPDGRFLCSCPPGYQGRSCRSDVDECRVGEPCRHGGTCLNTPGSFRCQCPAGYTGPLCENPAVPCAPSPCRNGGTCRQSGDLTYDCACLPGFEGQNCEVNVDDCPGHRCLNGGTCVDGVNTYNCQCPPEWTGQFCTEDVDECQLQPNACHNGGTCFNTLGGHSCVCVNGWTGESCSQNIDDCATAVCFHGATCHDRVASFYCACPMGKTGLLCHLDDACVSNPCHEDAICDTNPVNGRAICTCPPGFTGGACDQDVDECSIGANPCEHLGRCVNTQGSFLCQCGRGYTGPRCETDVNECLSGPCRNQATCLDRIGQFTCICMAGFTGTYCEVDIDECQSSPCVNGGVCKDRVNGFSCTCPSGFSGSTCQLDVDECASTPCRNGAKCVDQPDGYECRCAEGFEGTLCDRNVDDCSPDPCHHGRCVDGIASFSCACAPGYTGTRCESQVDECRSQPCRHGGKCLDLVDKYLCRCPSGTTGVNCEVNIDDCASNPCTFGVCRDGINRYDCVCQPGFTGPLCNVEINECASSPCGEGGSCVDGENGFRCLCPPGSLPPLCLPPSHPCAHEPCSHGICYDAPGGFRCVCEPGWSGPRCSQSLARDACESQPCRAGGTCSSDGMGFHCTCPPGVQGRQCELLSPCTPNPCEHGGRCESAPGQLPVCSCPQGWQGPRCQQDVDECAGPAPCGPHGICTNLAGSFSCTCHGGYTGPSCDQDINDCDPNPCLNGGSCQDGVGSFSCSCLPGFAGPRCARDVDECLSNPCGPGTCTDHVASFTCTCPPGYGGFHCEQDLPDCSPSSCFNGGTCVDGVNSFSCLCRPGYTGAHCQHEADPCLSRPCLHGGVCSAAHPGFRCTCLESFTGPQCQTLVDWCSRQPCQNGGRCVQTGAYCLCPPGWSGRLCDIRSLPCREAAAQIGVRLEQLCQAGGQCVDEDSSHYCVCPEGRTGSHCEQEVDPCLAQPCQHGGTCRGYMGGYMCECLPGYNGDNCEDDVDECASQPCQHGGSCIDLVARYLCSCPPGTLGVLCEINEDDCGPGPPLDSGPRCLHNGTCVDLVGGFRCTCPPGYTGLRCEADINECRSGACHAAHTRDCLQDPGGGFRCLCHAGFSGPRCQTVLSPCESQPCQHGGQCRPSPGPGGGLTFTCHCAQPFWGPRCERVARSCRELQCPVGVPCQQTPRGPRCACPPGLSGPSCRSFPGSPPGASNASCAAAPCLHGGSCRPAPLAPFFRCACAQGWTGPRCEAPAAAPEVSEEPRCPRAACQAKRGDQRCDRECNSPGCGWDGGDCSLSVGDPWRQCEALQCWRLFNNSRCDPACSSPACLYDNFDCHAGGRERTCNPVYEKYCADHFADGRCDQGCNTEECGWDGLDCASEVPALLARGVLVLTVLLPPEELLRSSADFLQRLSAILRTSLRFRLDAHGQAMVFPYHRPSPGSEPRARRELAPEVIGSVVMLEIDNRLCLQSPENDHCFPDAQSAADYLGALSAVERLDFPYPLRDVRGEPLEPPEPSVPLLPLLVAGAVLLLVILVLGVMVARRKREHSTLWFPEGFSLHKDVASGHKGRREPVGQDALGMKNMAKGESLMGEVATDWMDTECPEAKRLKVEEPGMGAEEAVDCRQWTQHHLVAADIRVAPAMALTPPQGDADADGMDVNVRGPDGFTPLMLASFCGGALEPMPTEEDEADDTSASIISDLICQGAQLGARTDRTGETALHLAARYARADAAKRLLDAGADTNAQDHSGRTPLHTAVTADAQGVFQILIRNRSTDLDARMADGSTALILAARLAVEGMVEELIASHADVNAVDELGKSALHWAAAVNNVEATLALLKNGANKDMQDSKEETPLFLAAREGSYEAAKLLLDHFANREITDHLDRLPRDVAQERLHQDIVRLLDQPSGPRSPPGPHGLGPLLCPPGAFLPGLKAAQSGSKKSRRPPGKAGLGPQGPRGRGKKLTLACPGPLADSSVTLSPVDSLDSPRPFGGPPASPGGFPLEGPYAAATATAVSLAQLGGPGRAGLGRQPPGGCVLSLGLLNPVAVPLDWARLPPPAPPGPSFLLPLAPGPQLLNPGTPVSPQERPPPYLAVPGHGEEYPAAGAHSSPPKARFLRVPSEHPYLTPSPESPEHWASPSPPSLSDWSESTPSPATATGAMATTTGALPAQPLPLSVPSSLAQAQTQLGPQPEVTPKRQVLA

CCCCc1nc2c(c3c1C[C@H](C)OC3)CN(CCOc1ccccc1)CC2
composite z-score [1]: -0.43
composite z-score [2]: 0.575
composite z-score [3]: -0.149
composite z-score [4]: 0.414
composite z-score [5]: 0.882
composite z-score [6]: 0.363
composite z-score [7]: 0.881
z-score [8]: -1.55 (inactive)
composite z-score [9]: 0.192
composite z-score [10]: 0.213
composite z-score [11]: 1.44
z-score [12]: -2.26 (inactive)
z-score [13]: -4.02 (inactive)
z-score [14]: 0.574 (inactive)
composite z-score [15]: 1.62
z-score [16]: 0.976 (inactive)
composite z-score [17]: -0.005
composite z-score [18]: 0.339
composite z-score [19]: 0.732
composite z-score [20]: 0.219

CCCNC(=O)OC[C@H]1O[C@H](c2ccccc2)C=C[C@@H]1Oc1ccc(OC)cc1
composite z-score [1]: -0.428
composite z-score [2]: 0.273
composite z-score [3]: 0.0299
composite z-score [4]: 0.594
composite z-score [5]: 0.344
composite z-score [6]: -0.327
composite z-score [7]: -0.0407
z-score [8]: -0.0983 (inactive)
composite z-score [9]: -0.246
composite z-score [10]: -0.0994
composite z-score [11]: -0.0125
z-score [12]: -0.325 (inactive)
z-score [13]: -0.423 (inactive)
z-score [14]: 0.0199 (inactive)
composite z-score [15]: 0.361
z-score [16]: 0.806 (inactive)
composite z-score [17]: -0.0916
composite z-score [18]: -0.234
composite z-score [19]: -0.124
composite z-score [20]: -0.146

COc1ccc(O[C@H]2C=C[C@@H](c3ccccc3)O[C@@H]2CON=C(C)CCC(=O)OC[C@H]2O[C@H](c3ccccc3)C=C[C@@H]2Oc2ccc(OC)cc2)cc1
composite z-score [1]: 0.0321
composite z-score [2]: -0.543
composite z-score [3]: -0.141
composite z-score [4]: 0.0207
composite z-score [5]: -1.5
composite z-score [6]: -0.496
composite z-score [7]: -1.1
z-score [8]: 0.634 (inactive)
composite z-score [9]: -0.677
composite z-score [10]: -0.0994
composite z-score [11]: -2.44
z-score [12]: 0.76 (inactive)
z-score [13]: 0.91 (inactive)
z-score [14]: 0.525 (inactive)
composite z-score [15]: -1.78
z-score [16]: -0.0503 (inactive)
composite z-score [17]: -0.294
composite z-score [18]: -0.769
composite z-score [19]: 0.0708
composite z-score [20]: -0.267

C[C@H]1CC[C@H]2C(=O)O[C@H](COc3ccc(C(C)(C)C)cc3)CN2[C@@H]1c1ccc(Br)cc1
composite z-score [1]: -0.135
composite z-score [2]: 0.169
composite z-score [3]: -0.053
composite z-score [4]: -0.0634
composite z-score [5]: -0.0332
composite z-score [6]: 0.724
composite z-score [7]: -0.536
z-score [8]: -0.0935 (inactive)
composite z-score [9]: 0.125
composite z-score [10]: -0.371
composite z-score [11]: 0.27
z-score [12]: -0.364 (inactive)
z-score [13]: -0.725 (inactive)
z-score [14]: 0.474 (inactive)
composite z-score [15]: 0.55
z-score [16]: -0.535 (inactive)
composite z-score [17]: 0.0056
composite z-score [18]: -0.0084
composite z-score [19]: -0.164
composite z-score [20]: -0.143

COc1ccc(COC(=O)NN=C2C[C@@H](O)[C@@H](O)[C@@H]3[C@@H]4C(=O)N(c5ccc(F)cc5F)C(=O)[C@@H]4CC[C@H]23)cc1
composite z-score [1]: 1.64
composite z-score [2]: -0.398
composite z-score [3]: -0.128
composite z-score [4]: -0.088
composite z-score [5]: -0.412
composite z-score [6]: 0.461
composite z-score [7]: 0.179
z-score [8]: 0.398 (inactive)
composite z-score [9]: 1.28
composite z-score [10]: -0.0645
composite z-score [11]: 0.0093
z-score [12]: 0.201 (inactive)
z-score [13]: -4.12 (inactive)
z-score [14]: -0.971 (inactive)
composite z-score [15]: 0.142
z-score [16]: 0.0412 (inactive)
composite z-score [17]: 0.469
composite z-score [18]: -0.186
composite z-score [19]: -0.425
composite z-score [20]: -0.171

CCOC(=O)NN=C1C[C@@H](O)[C@@H](O)[C@@H]2[C@@H]3C(=O)N([C@@H](C)c4ccccc4)C(=O)[C@@H]3CC[C@@H]12
composite z-score [1]: -0.291
composite z-score [2]: 2.08
composite z-score [3]: -0.0934
composite z-score [4]: 0.393
composite z-score [5]: 0.601
composite z-score [6]: -0.133
composite z-score [7]: 0.11
z-score [8]: 0.696 (inactive)
composite z-score [9]: 0.517
composite z-score [10]: -0.0994
composite z-score [11]: 1.46
z-score [12]: -0.707 (inactive)
z-score [13]: 0.159 (inactive)
z-score [14]: -0.231 (inactive)
composite z-score [15]: -0.0284
z-score [16]: 0.667 (inactive)
composite z-score [17]: -0.113
composite z-score [18]: 0.797
composite z-score [19]: 0.954
composite z-score [20]: 0.143

CO[C@@H]1COC(=O)[C@@H](C)COC(=O)[C@@H](C)NC(=O)CC=C[C@@H]1C
composite z-score [1]: -0.538
composite z-score [2]: 0.544
composite z-score [3]: -0.133
composite z-score [4]: 0.231
composite z-score [5]: 0.198
composite z-score [6]: -0.308
composite z-score [7]: 0.675
z-score [8]: 0.156 (inactive)
composite z-score [9]: -0.235
composite z-score [10]: -0.342
composite z-score [11]: 1.55
z-score [12]: -2.2 (inactive)
z-score [13]: -1.61 (inactive)
z-score [14]: -2.47 (inactive)
composite z-score [15]: -0.963
z-score [16]: -0.801 (inactive)
composite z-score [17]: -0.154
composite z-score [18]: 1.6
composite z-score [19]: -0.0403
composite z-score [20]: -0.0041

COc1cccc([C@H]2Oc3ccc(OC)cc3C(=NOC[C@@H](C)[C@H](OCc3ccccc3)C(C)C)[C@@H]2O)c1
composite z-score [1]: -0.108
composite z-score [2]: 0.435
composite z-score [3]: -0.004
composite z-score [4]: 0.431
composite z-score [5]: 0.203
composite z-score [6]: -0.201
composite z-score [7]: 0.686
z-score [8]: 3.29 (inactive)
composite z-score [9]: 1.33
composite z-score [10]: 0.0274
composite z-score [11]: 0.169
z-score [12]: 0.0741 (inactive)
z-score [13]: 0.399 (inactive)
z-score [14]: 0.588 (inactive)
composite z-score [15]: 0.77
z-score [16]: -0.0364 (inactive)
composite z-score [17]: -0.341
composite z-score [18]: 0.0758
composite z-score [19]: 0.0869
composite z-score [20]: 0.0229

CC(C)CON=C1C[C@@H](O)[C@@H](O)[C@@H]2[C@@H]3C(=O)N(C4CCCCC4)C(=O)[C@@H]3CC[C@@H]12
composite z-score [1]: -0.216
composite z-score [2]: 1.2
composite z-score [3]: -0.0955
composite z-score [4]: 0.0675
composite z-score [5]: -0.0187
composite z-score [6]: 1.45
composite z-score [7]: -0.115
z-score [8]: -0.0468 (inactive)
composite z-score [9]: -0.0424
composite z-score [10]: -0.0994
composite z-score [11]: -0.0785
z-score [12]: 0.4 (inactive)
z-score [13]: -0.513 (inactive)
z-score [14]: 0.423 (inactive)
composite z-score [15]: 1.64
z-score [16]: -0.233 (inactive)
composite z-score [17]: -0.302
composite z-score [18]: 0.0295
composite z-score [19]: -0.519
composite z-score [20]: -0.154

CSCC[C@@H]1NC(=O)CC=C[C@@H](C)COC(=O)[C@@H](C)COC1=O
composite z-score [1]: -0.324
composite z-score [2]: 2.62
composite z-score [3]: -0.144
composite z-score [4]: -0.456
composite z-score [5]: -0.239
composite z-score [6]: -1.21
composite z-score [7]: 0.129
z-score [8]: -0.371 (inactive)
composite z-score [9]: -0.485
composite z-score [10]: -0.391
composite z-score [11]: 1.21
z-score [12]: 0.506 (inactive)
z-score [13]: -0.463 (inactive)
z-score [14]: -0.318 (inactive)
composite z-score [15]: 0.0424
z-score [16]: 0.59 (inactive)
composite z-score [17]: -0.103
composite z-score [18]: 0.882
composite z-score [19]: -0.142
composite z-score [20]: -0.197

COC(=O)[C@H](C)NC(=O)CCC1CC(OC(=O)NCc2ccc3c(c2)OCO3)CC2(CCCC(COC(=O)NCC(c3ccccc3)c3ccccc3)O2)O1 (stereo not given in full)
composite z-score [1]: -0.686
composite z-score [2]: 0.7
composite z-score [3]: -0.0541
composite z-score [4]: 1.17
composite z-score [5]: 0.994
composite z-score [6]: 0.682
composite z-score [7]: 1.28
z-score [8]: 2.96 (inactive)
composite z-score [9]: 0.132
composite z-score [10]: 0.0201
composite z-score [11]: 1.55
z-score [12]: -0.256 (inactive)
z-score [13]: -0.58 (inactive)
z-score [14]: -0.122 (inactive)
composite z-score [15]: 2.65
z-score [16]: -0.502 (inactive)
composite z-score [17]: -0.118
composite z-score [18]: 1.5
composite z-score [19]: 1.06
composite z-score [20]: 0.0004
